# 3T3 cytotox – NIH 3T3 cell cytotoxicity. NIH 3T3 viability, CellTiter-Glo ATP luminescence, 48-72 h. Potency, µM (series often up to 96.7 µM), without a hit: at the highest dose activity change, negative = cytotoxicity, usual class: inhibitors. actives 4.3% (n = 94,000). AID 1345082; note: nearly all actives have a fitted effect of over 55% in size
#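 ATP-dependent luminescence (CellTiter-Glo) served as the viability signal for NIH 3T3 cells treated with compound for 48 or 72 hr at 37 °C.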
# GPT2 inhibitor – inhibitors of human GPT2 alanine aminotransferase; Q8TD30; Recombinant GPT2, coupled pyruvate oxidase/HRP Amplex Red fluorescence; Potency, µM (titrated, usually from 57.7 µM), without a hit: top-dose activity change, negative = inhibition, actives largely listed as inhibitors; actives 0.25% (n = 100,000); note: nearly all actives have a fitted effect of over 60% in size
#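 Recombinant GPT2 (10ng/uL) with 250uM a-KG and 2mM L-alanine, 30 min at room temperature, in HEPES pH 7.5 buffer. Pyruvate detected by pyruvate oxidase/HRP/Amplex Red fluorescence after 30 min in the dark; AOA (50uM) as positive control.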
# Luciferase inh – inhibitors of firefly (Photinus pyralis) luciferase | P08659 | purified P. pyralis luciferase, luminescence, biochemical | Potency, µM (series often up to 115 µM), usual class: inhibitors | actives 2.5% (n = 76,000); note: nearly all actives have a fitted effect of over 65% in size
#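 FLuc 10nM, D-luciferin 10uM, ATP 10uM, Mg acetate 10mM, Tris acetate pH 7.5, Tween/BSA; cpd qHTS; enzyme added last; CCD luminescence.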
# HEK cytotox – kills HEK 293 cells; HEK 293 viability, ATP luminescence (CellTiter-Glo), 48-72 h; actives 6.6% (n = 94,000); AID 1345083; Potency, µM (titrated, usually from 115 µM), for the others: at the highest dose activity change, negative = cytotoxicity, most hits filed as inhibitors; note: nearly all actives have a fitted effect of over 60% in size
#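 ATP-coupled CellTiter-Glo luminescence served as viability read-out, recorded 10 min after reagent addition at room temperature. HEK 293 cells, 250 cells/well, had been incubated with pintool-transferred compound for 48 or 72 hr at 37 degree Celsius.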
# NPR1 antag – antagonists of human natriuretic peptide receptor Npr1 | Potency, µM (top dose mostly 46.3 µM), for the others: top-dose activity change, negative = inhibition, usual class: inhibitors | actives 1.6% (n = 76,000) | HEK293 hNpr1 GloSensor cGMP, ANP-stimulated luminescence | AID 1347048 | P16066; calls by dose curve; note: nearly all actives have a fitted effect of over 60% in size
#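 Compound pre-incubated 30 min at room temperature on GloSensor-loaded HEK293 cells stably carrying hNpr1 and the pGS-40F cGMP biosensor. Stimulation uses hNppA at 0.1 nM final; luminescence is taken at baseline and 20 min post-agonist.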
# * marks the source's active call; other numbers are inactive results; i = inactive; ? = inconclusive; · = no result given; [ ] = remark or other dose. Shown are actives, neighbours in structure and some others; about 10% of the full set was active somewhere. Unless noted, calls come from the whole dose curve; as a rule, active = well fitted curve in the direction sought with a large enough effect; inconclusive = small, poorly fitted or top-dose-only effect, or another doubt; inactive = no such curve, though single readings can be large; an effect the other way counts as inactive or inconclusive. % is set by controls: 0 for no effect and ±100 for the full control effect; potency is the fitted concentration of half-maximal effect.
SMILES,3T3 cytotox,GPT2 inhibitor,Luciferase inh,HEK cytotox,NPR1 antag
Cn1cccc1C(=O)N[C@H]1CCN2C(=O)c3cc(Br)ccc3NC(=O)[C@@H]2C1,1%[174 µM],3%[88.5 µM],i,-8%[172 µM],-9%[70.6 µM]
CCc1nc(CC)n2ccn(Cc3ccc(OC)cc3)c(=O)c12,?,0%,i,?,2%
CN1CCCC2(C1)CN(C)c1ccc(C(=O)Nc3ccccc3)cc12 (centres undefined),?,-8%[88.5 µM],i,?,0%[70.6 µM]
COc1ncc(-c2n[nH]c3c2CC(=O)N(Cc2ccccc2)C3)cn1,25µM*,i,i,?,1%[70.6 µM]
CN(C)c1cccc(C(=O)NC2CCCN(c3cc(-c4ccccc4)[nH]n3)C2)c1 (centres undefined),?,-4%,35µM*,?,-11%
CC(C)N1CCN(C(=O)C2(CCO)CC23CCOCC3)CC1 (centres undefined),-15%,i,·,-10%,·
O=C(NCc1ccc(Cl)cc1)c1c[nH]c2cccnc12,16µM*,-1%[88.5 µM],·,35µM*,·
Cc1ncsc1C(=O)N1CCC2(CC1)OC(=O)N(Cc1cccnc1)C2(C)c1ccccc1 (centres undefined),22µM*,4%,i,i,4%
Cc1ccc(NC(=O)CN2C(=O)NC3(CCCCC3)C2=O)c(C)c1,-14%,-3%,i,-4%,4%
O=C(c1ccc(Cl)cc1)N1CC2(CCCN2Cc2cccnc2)Cc2ccccc21 (centres undefined),?,1%,·,?,·
COc1ccccc1-c1cc(C(=O)Nc2ccc(C)cc2)nn2cnnc12,-18%,i,·,35µM*,·
CN1CCCCCC(O)c2cc(C(=O)NCCc3ccccn3)ccc21 (centres undefined),32µM*,-40%,45µM*,?,-10%
Cn1cc(C(=O)N2CCOc3c(O)cc(-c4csc5ccccc45)cc3C2)cn1,?,i[11.5 µM],i,25µM*,-17%
Cc1ccc2nc([C@H]3CCN(Cc4ccccn4)C3)[nH]c2c1,?,?,40µM*,50µM*,-6%[70.6 µM]
Cn1nc(C2CCCN2)c2c(C(=O)N3CCC(F)CC3)cc(C3CC3)nc21 (centres undefined),2%,i,·,i,·
Cc1cc(NC(=O)c2ccc3c(c2)N(C)C2CCCN2C3=O)ccc1Br (centres undefined),i,i,?,3%,-6%
O=C(NC1CCCNC1)C1CCN(c2nc(-c3ccccc3)nc3c2CCC3)CC1 (centres undefined),45µM*,i,i,?,2%
COc1ccc(CCCNC(=O)c2ccc(N3CCC(N(C)C)C3)nc2)cc1 (centres undefined),1%,i,i,?,-8%
Fc1ccccc1-c1noc(-c2nc(Cc3ccccc3)no2)n1,0%,0%,20µM*,0%,4%
COc1cc(NC(=O)C2CCc3ncc(-c4ccsc4)n3C2)cc(OC)c1 (centres undefined),?,-12%,i,?,-14%
COc1ccc(Cc2nnc3ccc(C(=O)N4CCN(Cc5ccccc5)CC4)cn23)cc1,?,i,·,?,·
COc1ccc(-c2nnc3ccc(N4CCCC4)nn23)nc1,32µM*,4%[88.5 µM],i,-18%[172 µM],3%[70.6 µM]
CN(C)c1ncc2c(n1)C(C)(C(=O)Nc1ccccc1F)CCC2 (centres undefined),?,-21%[88.5 µM],i,100µM*,-12%[70.6 µM]
CC(C)N1C(=O)C2(CCCCC2)C1C(=O)NCCCN1CCCc2ccccc21 (centres undefined),?,i,i,79µM*,4%
O=C1Nc2ccccc2CC12CCN(Cc1cncs1)C2 (centres undefined),-1%[138 µM],i,i,4%[172 µM],3%[70.6 µM]
SMILES,3T3 cytotox,GPT2 inhibitor,Luciferase inh,HEK cytotox,NPR1 antag
O[C@@H]1C[C@@H](c2nc(-c3ccc4c(c3)OCO4)no2)N(CC2CC2)C1,-27%[174 µM],i,22µM*,?,-13%[70.6 µM]
COCCn1c(=O)c2c(n1Cc1ccccc1)CN(C(=O)COc1ccccc1)CC2,22µM*,1%[88.5 µM],i,i,-2%[70.6 µM]
COc1cccc(Nc2cnc3ccc(-c4ccccc4OC)nn23)c1,?,?,i,79µM*,-3%[70.6 µM]
O=C(Nc1ccc(-c2cccc(F)c2)cc1)C1CCCN1Cc1ccc(CO)o1 (centres undefined),?,i,?,35µM*,-19%
CN1CCC(C(=O)N2Cc3ccccc3CC3(CCCN(CC4CCNCC4)C3)C2)CC1 (centres undefined),i,-10%,·,i,·
CC(C)Cn1ccc2c(NC(=O)CC[C@H]3NC(=O)c4ccccc4NC3=O)cccc21,-16%,i,?,?,-12%
CC1CCN(C(=O)c2ccc(-c3ccc(N4CCSCC4)nc3)cc2)CC1,?,i,?,20µM*,?
Cc1noc(C)c1-c1cc2c(cc(C)n2CCN(C)C)c(-c2ccc(CO)cc2)n1,?,?,i,79µM*,-21%[70.6 µM]
CNC(=O)c1cc(C2CC2)nc2c1c(C1CCN(C(=O)c3cccnc3)C1)nn2C (centres undefined),-19%,·,·,-2%,·
O=C(NC1CCCC1)c1cccc2c1CCN2S(=O)(=O)c1ccccc1F,35µM*,-1%,i,?,?
O=C(NCc1ccc(F)cc1)c1ccc2nnc(C3CC3)n2c1,?,i,·,-21%[172 µM],·
COCCNC(=O)C(C)(C)Oc1nn(Cc2cccc(Cl)c2)c2ccccc12,?,?,i,79µM*,-27%[70.6 µM]
Cc1nn(-c2ccc(F)cc2)c(Oc2ccccc2)c1CCC(=O)N1CCOCC1,?,-3%,i,?,-16%
COc1ccc(N2CC3(COCC2=O)CN(c2ccc(C(F)(F)F)cn2)C3)cn1,40µM*,-10%[88.5 µM],i,-20%[172 µM],1%[70.6 µM]
COCC(=O)N1CCN(C(=O)c2nc3cccnc3n(Cc3ccccc3)c2=O)CC1,i,i,·,i,·
COc1cccc(CNC(=O)C2CCc3nnc(CNC(=O)NC(C)(C)C)n32)c1 (centres undefined),-20%,i,·,-18%,·
NC[C@H]1O[C@H](Cc2cc(-c3ccc(F)cc3)on2)CC[C@@H]1O,-6%[174 µM],1%[88.5 µM],35µM*,?,14µM*
CN(C)c1ccc(NC(=O)c2cc(-c3ccc(C(F)(F)F)cc3)nc3c2cnn3C)cc1,-31%,·,·,-3%,·

# Compound activity from PubChem BioAssay.
